SMN2 splice enh – qHTS Assay for Enhancers of SMN2 Splice Variant Expression. HEK293 SMN2-luciferase splicing reporter, luminescence, 30-36 h. Potency, µM (series often up to 46.1 µM), actives largely listed as activators. 210,000 compounds, 2.8% hits; further: nearly all actives have a fitted effect of over 55% in size
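HEK293 cells carry an SMN2 […]–luciferase reporter in which exon 7 inclusion puts luciferase in frame. Cells were plated 10-12 h before compound addition, then incubated 30-36 h at 37C. ONE-Glo luminescence was read; sodium butyrate at 4.5 mM final served as control.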
Rab9 prom act – qHTS Assay for Rab9 Promoter Activators. Huh7 Rab9 promoter-luciferase reporter, luminescence, 24 h. 320,000 compounds, 2.8% hits. Potency, µM (titrated, usually from 9.22 µM), most hits filed as activators; further: nearly all actives have a fitted effect of over 60% in size
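Stable Rab9-luc Huh7, 1500 cells/well, 2 h settle; cmpd in DMSO, 24 h, 37 °C/5% CO2; luciferase reagent 10 min RT; luminescence.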
NPC1 promoter act – qHTS Assay for NPC1 Promoter Activators; Huh7 NPC1 promoter luciferase reporter, 24 h; Potency, µM (top dose mostly 9.22 µM), usual class: activators; 320,000 compounds, 2.4% hits; further: nearly all actives have a fitted effect of over 60% in size
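Stably transfected Huh7 (NPC1 promoter→luciferase), 1500 cells/well in Opti-MEM + 10% FBS, 2 h settle, then compound 24 h at 37 °C. Luminescence after 10 min with Amplite reagent.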
FLuc modulator – qHTS profiling assay for firefly luciferase inhibitor/activator using purifed enzyme and Km concentrations of substrates (counterscreen for miR-21 project). purified FLuc, Km substrates, luminescence inhibition. Potency, µM (highest dose often 57.5 µM), actives largely listed as inhibitors. 360,000 compounds, 6.9% hits. AID 588342, 2011; further: nearly all actives have a fitted effect of over 55% in size
Target sequence (P08659 whole entry, looked up): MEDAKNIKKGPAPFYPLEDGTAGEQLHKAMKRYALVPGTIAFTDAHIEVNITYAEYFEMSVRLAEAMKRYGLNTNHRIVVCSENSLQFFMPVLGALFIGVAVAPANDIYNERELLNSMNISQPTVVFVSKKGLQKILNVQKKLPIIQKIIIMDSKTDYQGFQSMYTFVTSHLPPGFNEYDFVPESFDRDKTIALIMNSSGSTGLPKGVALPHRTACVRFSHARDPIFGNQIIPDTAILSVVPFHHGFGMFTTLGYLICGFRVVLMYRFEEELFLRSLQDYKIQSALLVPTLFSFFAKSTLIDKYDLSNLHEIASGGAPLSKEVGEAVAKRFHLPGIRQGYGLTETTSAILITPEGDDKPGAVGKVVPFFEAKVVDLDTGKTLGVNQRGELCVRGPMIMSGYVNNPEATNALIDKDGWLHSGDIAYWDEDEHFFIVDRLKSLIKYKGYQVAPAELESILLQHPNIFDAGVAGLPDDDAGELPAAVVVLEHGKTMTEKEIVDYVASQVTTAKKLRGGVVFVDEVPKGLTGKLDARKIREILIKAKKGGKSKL
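Purified P. pyralis luciferase (10nM final) with 10uM D-luciferin and 10uM ATP (Km levels) in 50mM Tris acetate pH 7.5, 10mM Mg acetate, 0.01% Tween-20, 0.05% BSA; qHTS 6-point titration, ~60 µM downward; luminescence read.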
ELG1 genotox – qHTS screen for small molecules that induce genotoxicity in human embryonic kidney (HEK293T) cells expressing luciferase-tagged ELG1; Potency, µM (titrated, usually from 46 µM), hits mostly activators; 330,000 compounds, 1.3% hits; HEK293T ELG1-luciferase reporter, luminescence, 16 h; further: nearly all actives have a fitted effect of over 60% in size
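Reporter readout depends on ELG1 protein level, which increases with genetic stress. After 16 hr compound exposure at 37 °C, luciferase activity was quantified using ONE-Glo.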
Hits are given with their value; n = inactive; u = inconclusive; x = not tested or not shown; ! = not active in a repeat; [ ] = dose if it differs, or a comment. Most compounds without a hit are left out; they make up all but 7.5% or so of the library. The call rests on the fitted dose curve; in most records, active means well fitted curve in the direction sought with a large enough effect; inconclusive means small, poorly fitted or top-dose-only effect, or another doubt; inactive means no such curve, though single readings can be large; an effect the other way counts as inactive or inconclusive.

SMILES | SMN2 splice enh | Rab9 prom act | NPC1 promoter act | FLuc modulator | ELG1 genotox
Cc1ccc(Nc2ncnc3c2cnn3-c2ccccc2)c(C)c1 | x | x | x | 19µM | x
CC(=O)c1ccc(Nc2ncnc3c2oc2ccccc23)cc1 | 1.6µM | u | 1.4µM | u | 2.1µM
CCC(CC)C(=O)Nc1ccc(OCc2cc(=O)n3ccc(C)cc3n2)cc1 | x | x | x | n | x
Cn1c(=NC(=O)c2cccc([N+](=O)[O-])c2)sc2ccccc21 | 1.6µM | 2.8µM | u | 0.34µM | 0.82µM
Cc1ccc(Cn2ccc(NC(=O)c3cc(C)on3)n2)cc1 | n | n | n | u | u
C(=N\Nc1nc2ccccc2[nH]1)/c1c[nH]c2ccccc12 | u | u | u | 7.6µM | u
COc1cc(/C=C(\C#N)c2nc(-c3cc4ccccc4oc3=O)cs2)ccc1O | n | n | n | n | n
COc1ccc(-c2csc(NC(=O)c3ccccc3Br)c2C(=O)O)cc1 | x | n | n | u | n
CCC(C)(C)C1CCc2c(sc(NC(=O)c3ccccc3C(=O)O)c2C#N)C1 (configuration not stated) | x | n | n | 10.7µM | n
COc1ccc(OC)c(NC(=O)c2cnn(-c3ccccc3)c2C)c1 | x | n | n | u | n
C/C(=N/NC(=O)c1cnccn1)c1ccncc1 | n | n | n | n | n
Cc1cc(C(=O)CSc2ccc(Cl)cc2)cc(C)c1OC(=S)N(C)C | n | u | 2.8µM | 9.5µM | u
Cc1ccc(Oc2ccc(Cl)cc2N)cc1 | n | n | n | 21.3µM | n
O=C(CNC(=S)N(Cc1ccccc1)Cc1cccnc1)NC1CCCC1 | n | n | n | n | n
CC(C)OC(=O)c1ccc(NC(=O)c2ccccc2)cc1 | 13µM | u | 4µM | 15µM | n
CCOc1ccc(C(=O)N2CCc3cc(OC)c(OC)cc3C2COc2ccc3c(C)cc(=O)oc3c2)cc1OCC (configuration not stated) | n | x | x | n | x
Cc1ccc(/C=C/C(=O)NN2CCN(C)CC2)cc1 | x | n | n | n | n
O=S(=O)(N/N=C/c1ccc2c(c1)OCCO2)c1ccccc1 | n | n | n | u | n
CCOCC(=O)Nc1ccc(OCc2ccccc2)cc1 | u | u | n | 17µM | u
COc1cc(=O)[nH]c(SC(C)C(=O)Nc2ccc3ccccc3c2)n1 (configuration not stated) | x | n | n | n | n
Cc1cccc(-c2ccc3ncnc(NCc4cccc(F)c4)c3c2)c1 | x | n | n | n | x
Cc1ccccc1Nc1c(-c2c[nH]c3ccccc23)nc2ccc(Cl)cn12 | n | x | x | n | x
CC1CCCCN1C(=O)C1CC(c2ccc(F)cc2)=NO1 (configuration not stated) | x | 2µM | u | 21.3µM | n
O=C(NCCc1ccccc1)c1noc2c1CCCCC2 | u | 3.5µM | 2.5µM | 8.5µM | u
CC(C)(C)c1ccc(OCc2nc(-c3ccccn3)no2)c(Br)c1 | 13µM | x | x | 3µM | x
SMILES | SMN2 splice enh | Rab9 prom act | NPC1 promoter act | FLuc modulator | ELG1 genotox
NNC(=O)c1cccc(COc2ccc(Br)cc2)c1 | 1µM | 0.1µM | 0.316µM | 10.7µM | u
O=C(O)CN1C(=O)/C(=C\c2cc(Br)ccc2OCc2ccc(Cl)cc2)SC1=S | x | n | n | n | n
COc1ccc2c(c1)[nH]c1c(=O)n(CCC3=CCCCC3)cnc12 | n | n | n | n | n
CCOC(=O)N1N=C(CC)CC1(O)C(F)(F)F (configuration not stated) | n | n | n | n | n
CCOC(=O)N/N=C\C=C\c1ccc2c(c1)OCO2 | n[1.84 µM] | 3.2µM | u | 13µM | u
Cc1nc(C)c(-c2csc(Nc3ccc(N)cc3)n2)s1 | x | n | u | 11µM | n
COc1ccc(OC(=O)c2c(C)nn(-c3ccccc3)c2C)cc1 | x | u | u | 15.1µM | u
COc1ccc(OC)c(NC(=O)c2nc(-c3ccccc3)oc2C)c1 | n | n | n | n | n
Cc1nnc(N2CCC(C(=O)N3CCCCC3)CC2)c2nn(-c3ccccc3)c(C)c12 | x | x | x | n | x
CCN1C[C@@H]2[C@@H]3C(=O)N(C)C(=O)[C@@H]3[C@](C)(C(=O)OC)N2C1=NC | x | x | x | x | n
Cc1c(C)c2ccc(OCC(=O)Nc3ccccn3)cc2oc1=O | x | 3.5µM | 0.89µM | 0.34µM | 0.46µM
O=C(Nc1cccc(-n2cnnn2)c1)c1ccco1 | n | n | n | n | n
COc1cccc(-c2nnc(N(C)C(=O)C3CCOC3)s2)c1 (configuration not stated) | n | u | n | u | n
Cc1ccc(NC(=O)c2cc(NC(=O)c3ccco3)ccc2N2CCOCC2)cc1Cl | n | n | n | n | n
Cn1c(C(=O)NCCc2ccccc2)cc2sc(Cl)cc21 | 2.82µM | x | x | 1.2µM | x
O=C(Nc1ccccc1Cl)c1ccc(-c2ccccn2)s1 | x | 1.4µM | 2µM | 3.4µM | u
CCc1sc(C(=O)Nc2nccs2)cc1C | x | 3.2µM | 3.5µM | 1.3µM | u
CC(=O)c1ccc(NC(=O)Nc2ccc(Cl)cc2)cc1 | 13µM | 1.4µM | 1.4µM | 12µM | 2.1µM
NS(=O)(=O)c1ccc(NC(=O)COC(=O)c2ccc3c(c2)OCCO3)cc1 | n | n | n | n | n
O=C(c1cccs1)N(CCN1CCCCC1)CC1CCCN(C2CCCC2)C1 (configuration not stated) | x | u | n | 17µM | n
O=C(O)c1ccc(N/N=C/c2cc3ccccc3nc2Cl)cc1 | x | 2µM | 1.4µM | 0.76µM | u
COc1ccc(C(=O)CCC(=O)O)cc1 | n | n | n | n | n
Cc1ccc(NC(=O)CCc2c[nH]c3ccccc23)nc1 | x | n | n | n | n
Cc1ccc(O)c(NC(=O)c2noc3c2CCCC3)c1 | 11µM | x | x | 8.5µM | x
Cc1ccc2oc(-c3ccc(C)c(NC(=O)/C=C/c4ccc(Cl)cc4)c3)nc2c1 | n | x | x | 12µM | x
SMILES | SMN2 splice enh | Rab9 prom act | NPC1 promoter act | FLuc modulator | ELG1 genotox
COc1ccc2c(c1OC)C(=O)N1c3ccccc3C(=O)N(c3ccccc3F)C21 (configuration not stated) | n | n | n | n | n
C/C(=N\NC(=O)c1ccc(Br)cc1)c1cccnc1 | x | u | n | 13µM | u
COc1cccc(OCCOc2ccc(/C=C3/SC(=S)NC3=O)cc2)c1 | x | n | n | u | n
Cc1ccc(C(=O)Cc2cc3ccccc3oc2=O)c(C)c1 | x | 0.79µM | 1.4µM | 3µM | u
O=C(/C=C/c1ccccc1)Nc1cc(NC(=O)/C=C/c2ccccc2)cc(C(=O)O)c1 | x | n | n | 13.5µM | n
CCNc1nc(NCC)nc(N/N=C/c2ccc(Br)cc2)n1 | n | n | n | n | n

Compound activity as filed in PubChem BioAssay.
